A selection: hits, their analogues and other compounds. The true share with any hit is near 3.5%.
FBW7 act: human FBW7 E3 ligase activation, primary screen; AlphaScreen FBW7–phospho-cyclin E peptide binding, activator screen; 0.13% of 650,000 active; AID 1259310; normalized activity (activation), % at 26.1 µM; in the data active means normalized activity above about 1.9%;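 further: purified mutant Fbw7 with reduced substrate affinity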
MITF inh: human MITF inhibition, primary screen | O75030 | AlphaScreen MITF homodimerization, bead proximity signal | inhibition, % at 2.6 µM | 0.91% of 650,000 active | AID 1259374; in the data active means inhibition above about 50%
GPR151 ag: human GPR151 activation; Q8TDV0; PathHunter beta-arrestin GPR151 cells, luminescence; activation, % at 11.2 µM; 1% of 650,000 active; AID 1508602; in the data active means activation above about 4.9%
Target sequence (Q8TDV0 whole entry, looked up): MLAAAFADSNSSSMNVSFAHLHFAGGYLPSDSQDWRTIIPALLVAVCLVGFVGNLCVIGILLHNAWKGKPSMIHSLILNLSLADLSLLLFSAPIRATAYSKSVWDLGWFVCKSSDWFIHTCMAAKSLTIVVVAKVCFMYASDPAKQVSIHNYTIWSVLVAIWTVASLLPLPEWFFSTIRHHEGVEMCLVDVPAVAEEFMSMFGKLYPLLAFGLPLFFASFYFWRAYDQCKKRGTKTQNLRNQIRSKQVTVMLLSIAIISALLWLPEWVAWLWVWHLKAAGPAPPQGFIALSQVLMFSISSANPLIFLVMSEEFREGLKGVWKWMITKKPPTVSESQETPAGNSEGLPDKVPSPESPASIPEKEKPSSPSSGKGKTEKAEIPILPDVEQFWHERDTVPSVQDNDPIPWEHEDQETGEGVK
TEAD-YAP block: TEAD-YAP interaction inhibition; HEK-TIYL cells, TEAD-Gal4/YAP UAS-luciferase luminescence; inhibition, % at 9.12 µM; 1.4% of 640,000 active; in the data active means inhibition above about 32%
GPR151 conf act: human GPR151 activation, confirmation screen | AID 1508609 | shares compounds with GPR151 ag | GPR151 PathHunter beta-arrestin cells, luminescence, 90 min; % of EA-reagent control over plate median | activation, % at 11.2 µM | 6,700 tested, under 10 active;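 active means mean percent activation across replicates above the confirmation screen cutoff of 4.91%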
GPR119 counter: activates human GPR119 in a GPR151 counter-screen | 0.3% of 6,700 active | shares compounds with GPR151 ag | GPR119 PathHunter beta-arrestin cells, luminescence, 90 min; 0 = compound-well median, 100 = enzyme-acceptor control | activation, % at 11.2 µM;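 active means mean percent activation in the counterscreen above 29.09%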;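 further: counterscreen on off-target GPR119 to flag nonselective hits from the GPR151 activator screen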
Numbers stand for hits; . = inactive; / = no result shown; ! = not confirmed by another sample.

SMILES	FBW7 act	MITF inh	GPR151 ag	TEAD-YAP block	GPR151 conf act	GPR119 counter
O=C(Nc1nnc(-c2ccco2)o1)c1ccc(Cl)cc1Cl	.	.	.	.	/	/
CCC(Sc1nc2nc(C)c(Cc3ccc(F)cc3Cl)c(C)n2n1)C(=O)Nc1ccccc1OC (stereo not given)	.	.	5.4	.	.	.
Cc1ccc(S(=O)(=O)NC(=O)N2c3ccccc3CCc3ccccc32)cc1	.	.	7.4	.	.	.
CCc1ccc(NC(=O)C(=O)NCC2CCCN2S(=O)(=O)c2cc(C)ccc2C)cc1 (stereo not given)	.	.	.	.	/	/
Cc1ccc(NS(=O)(=O)c2ccc(-n3cccn3)cc2)cc1C	.	.	.	.	/	/
CCCCc1cc(=O)oc2c(C)c(OCC(=O)OC(C)(C)C)ccc12	.	.	5.7	.	.	.
CCN(CC)C(=O)C1CCN(S(=O)(=O)c2cccc3nsnc23)CC1	.	.	.	.	/	/
Nc1ncc(Cc2cccc([N+](=O)[O-])c2)s1	.	.	5.4	.	.	.
CCc1c(C)sc2nc(C(C)C)n3c(=O)n(CC(N)=O)nc3c12	.	.	.	.	/	/
CC(=O)c1ccc(NC(=S)NCC2CCCO2)cc1 (stereo not given)	.	.	5.4	.	.	.
CCOc1ccc(C(=O)Nc2ccc(S(=O)(=O)NC(C)(C)C)cc2)cc1OCC	.	.	5.9	.	.	.
C=CCn1c(N)c(C(=O)NCCc2ccc(OC)c(OC)c2)c2nc3ccccc3nc21	.	.	13.8	.	.	.
CCOC(=O)c1ccccc1NC(=O)CN(c1ccccc1F)S(C)(=O)=O	.	.	5.0	.	.	.
COc1ccc(Cl)cc1NC(=O)CSc1nc(=O)n2ccccc2n1	.	.	5.7	.	.	.
CCOC(=O)c1c(NC(=O)Cc2cccs2)sc(C(=O)Nc2ccccc2C)c1C	.	.	.	.	/	/
CSc1ccc(S(=O)(=O)Nc2ccc(S(=O)(=O)N3CCOCC3)cc2)cc1	.	.	5.8	.	.	.
Cc1nnc(SCC(=O)N2CCCC2)n(N)c1=O	.	.	5.5	.	.	.
C[C@@H]1CN(C(=O)c2ccc(OC3CCN(CCc4ccccc4)CC3)cc2)C[C@H](C)O1	.	.	.	.	/	/
O=c1cc(-c2ccc(O)cc2)oc2cc(O[C@@H]3O[C@H](CO)[C@@H](O)[C@H](O)[C@H]3O[C@@H]3OC[C@](O)(CO)[C@H]3O)cc(O)c12	.	.	8.2	.	.	.
COc1cc(C(=O)O/N=C(\c2ccccc2)c2ccncc2)cc(OC)c1OC	.	.	.	.	/	/
COc1cc(N2CCOCC2)ccc1Nc1cc(NCc2ccccc2)c(C(F)(F)F)cn1	.	.	.	.	/	/
CCOc1cc(C=O)ccc1OCC(=O)OC	.	.	.	.	/	/
CCCCC(=O)Nc1ccc(NC(=O)c2ccccc2F)cn1	.	.	.	.	/	/
COc1ccc(O[C@H]2C=C[C@@H](c3ccccc3)O[C@@H]2CO/N=C2/[C@H]3CCn4c(=O)n(-c5ccccc5)c(=O)n4[C@H]3[C@H](O)[C@@H]3O[C@H]23)cc1	.	.	6.7	/	.	.
CC1CCCCC1NC(=O)c1ccccc1C(=O)O (stereo not given)	.	.	.	.	/	/
SMILES	FBW7 act	MITF inh	GPR151 ag	TEAD-YAP block	GPR151 conf act	GPR119 counter
O=C1CCCN1CCn1cnc2c(Nc3ccc(N4CCOCC4)cc3)nc(N3CCc4ccccc4C3)nc21	.	.	12.6	.	.	.
Cc1cccc(Cl)c1OCCCCn1ccnc1	.	.	.	.	/	/
COc1cc(OC)cc(-n2nc(C(=O)N3CCCCC3)c3ccccc3c2=O)c1	.	.	12.8	.	.	.
O=C(CN1C(=O)COc2ccccc21)Nc1cccc(F)c1	.	.	5.2	.	.	.
CCNC(=O)C(=O)N/N=C/c1ccccc1	.	.	8.2	.	.	.
COc1ccccc1NC(=O)CC(O)(C(F)(F)F)C(F)(F)F	.	.	5.8	.	.	.
Cc1nc(N(C)c2ccc(C(C)C)cc2)c2c(C)c(C(=O)Nc3ccc(Oc4ccccc4)cc3)sc2n1	.	.	7.8	.	.	.
COCCCNC(=O)CN(c1cc(Cl)ccc1C)S(C)(=O)=O	.	.	.	.	/	/
N#C/C(=C\c1ccc(-c2ccc(F)cc2)o1)C(=O)NCC1CCCO1 (stereo not given)	.	.	5.5	.	.	.
Cc1cc(OCCN2CCCC2)ccc1[N+](=O)[O-]	.	.	.	.	/	/
COc1ccc(C(=O)Nc2ccc3sc(C)nc3c2)cc1	.	.	.	.	/	/
CCCCCCCCCCCCCCCCOP(=O)(O)OCC[N+](C)(C)C	.	.	11!	.	.	.
COc1cc(OC)c(NC(=O)CSc2nc3ccccc3n2S(=O)(=O)c2ccccc2)cc1Cl	.	.	.	.	/	/
Oc1ccc(Cl)cc1/C=N\Nc1nncc(-c2ccccc2)n1	.	.	7.4	.	.	.
CC1CCCCC1NC(=O)c1ccc2nc(-c3ccccc3)c(-c3ccccc3)nc2c1 (stereo not given)	.	.	.	.	/	/
COCCCNC(=O)CSc1nc2ccc(N3CCCCC3)cc2c(=O)n1Cc1ccccc1	.	.	.	.	/	/
CSc1cccc2sc(N3CCN(C(=O)c4ccccc4)CC3)nc12	.	.	.	.	/	/
O=C1N2CN(C(c3ccccc3)c3ccccc3)CN=C2SC1(CO)CO	.	.	7.7	.	.	.
COc1cc(Nc2nc(Nc3ccc(N4CCOCC4)cc3)nc3c2ncn3C(C)C)cc(OC)c1OC	.	.	.	.	/	/
CCOC(=O)CNC(=O)N(Cc1ccccc1)Cc1ccccc1	.	.	5.3	.	.	.
CCC(C)C(=O)Nc1cc(OC)c(OC)cc1C(=O)O (stereo not given)	.	.	7.1	.	.	.
O=C(CNc1n[nH]c(=O)[nH]c1=O)N/N=C/c1ccccc1	.	.	8.1	.	.	.
O=C1CC(c2nc3ccccc3[nH]2)CN1c1ccccc1Cl (stereo not given)	.	.	.	.	/	/
COc1ccc(OC)c(CN2CCN(CC3CC4C=CC3C4)CC2)c1 (stereo not given)	.	.	.	.	/	/
CC(=O)c1cccc(NC(=O)/C(=C/c2ccco2)NC(=O)c2ccco2)c1	.	.	.	.	/	/
CC1(C)Cc2nc3sc4c(SCC(=O)N5CCOCC5)ncnc4c3cc2CO1	.	.	5.9	.	.	.
N#CC1=C(N)Oc2cc(O)ccc2C1C1CC=CCC1 (stereo not given)	.	.	5.4	.	.	.
Cn1nccc1Nc1nccc(Nc2ccccc2)n1	.	.	7.5	.	.	.

Screens deposited in PubChem by The Scripps Research Institute Molecular Screening Center.
